# According to PubChem BioAssay:
# Calls of active or inactive are those of the source.
# Key:
# [1] = tested on: PRMT1 (protein arginine N-methyltransferase 1); experiment: PRMT1 binders on small-molecule microarrays, primary screen, biochemical, small-molecule microarray, 635 nm fluorescence (AID 1088); conditions: small-molecule microarray binding, higher = more signal;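 further: binding of Prmt1 protein to compounds spotted on small-molecule microarray slides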
# [2] = yeast growth modulation, basal conditions, primary screen, YJM789 clinical isolate, OD600, 24 h (AID 1089);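 further: growth of clinical yeast isolate S. cerevisiae YJM 789 seeded 1000 cells per well; test concentration not given here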; conditions: S. cerevisiae YJM789 growth, higher = more signal, called active from +8 up or from −8 down
# [3] = fission yeast growth modulation, primary screen, strain 972, OD600, 24 h, no modulator (AID 1090);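 further: basal condition with compound alone and no growth modifier present; test concentration not given here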; conditions: S. pombe 972 growth, higher = more signal, called active from +8 up or from −8 down
# [4] = S. cerevisiae growth modulation with rapamycin, primary screen, strain BY4716, OD600, 96 h (AID 1091); conditions: higher = more signal, called active from +8 up or from −8 down; further: test concentration not given here
# [5] = target: Torsin-1A-interacting protein 2 (Homo sapiens) (UniProt Q8NFQ8); experiment: LULL1 binders on small-molecule microarray, primary screen, cell lysate, human LULL1 lysate, 635/667 nm fluorescence (AID 1092); conditions: hLULL1 lysate binding, 635 nm fluorescence, higher = more signal;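 further: probe is lysate of COS7 cells overexpressing human LULL1; score merges per-feature 667 nm fluorescence with signal-to-noise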
# Sequence of Torsin-1A-interacting protein 2 (Homo sapiens) (Q8NFQ8 whole entry, looked up): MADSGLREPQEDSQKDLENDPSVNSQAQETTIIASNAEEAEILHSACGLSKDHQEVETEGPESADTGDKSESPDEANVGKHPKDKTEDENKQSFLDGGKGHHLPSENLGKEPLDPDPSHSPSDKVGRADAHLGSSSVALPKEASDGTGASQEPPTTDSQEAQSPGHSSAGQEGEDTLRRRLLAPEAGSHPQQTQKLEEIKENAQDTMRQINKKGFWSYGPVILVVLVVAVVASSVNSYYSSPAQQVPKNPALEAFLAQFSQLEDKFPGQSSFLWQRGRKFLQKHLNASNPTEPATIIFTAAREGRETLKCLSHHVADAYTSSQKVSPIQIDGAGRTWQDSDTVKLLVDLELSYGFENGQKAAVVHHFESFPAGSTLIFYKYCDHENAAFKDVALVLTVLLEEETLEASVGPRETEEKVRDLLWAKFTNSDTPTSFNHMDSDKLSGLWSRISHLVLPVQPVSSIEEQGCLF
# [6] = E. coli growth modulation, two-sided OD650, primary screen, E. coli filamentation project, strain DRC41, 24 h (AID 1093); conditions: OD650, 24 h, higher = more signal, called active from +8 up or from −8 down;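 further: MC1000 strain lacking acrAB efflux and sulA so SOS filamentation is blocked; test concentration not given here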
# [7] = small-molecule microarray binders of probe aLefty2, primary screen, biochemical, biotinylated probe, 635/667 nm fluorescence (AID 1094); conditions: higher = more signal;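 further: score merges spot fluorescence near 667 nm with spot signal-to-noise ratio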
# [8] = tested on: Noggin (protein binding on small-molecule microarray); experiment: Noggin binders on small-molecule microarray, primary screen, biochemical, 635/667 nm fluorescence (AID 1095); conditions: 635 nm fluorescence, higher = more signal;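 further: score merges 667 nm feature fluorescence with signal to noise over triplicate slides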
# [9] = target: Neurogenic locus notch homolog protein 3 (Homo sapiens) (UniProt Q9UM47); experiment: NOTCH3 binders on small-molecule microarray, primary screen, biochemical, 635/667 nm fluorescence (AID 1096); conditions: NOTCH3 binding, 635 nm fluorescence, higher = more signal
# Sequence of Neurogenic locus notch homolog protein 3 (Homo sapiens) (Q9UM47 whole entry, looked up): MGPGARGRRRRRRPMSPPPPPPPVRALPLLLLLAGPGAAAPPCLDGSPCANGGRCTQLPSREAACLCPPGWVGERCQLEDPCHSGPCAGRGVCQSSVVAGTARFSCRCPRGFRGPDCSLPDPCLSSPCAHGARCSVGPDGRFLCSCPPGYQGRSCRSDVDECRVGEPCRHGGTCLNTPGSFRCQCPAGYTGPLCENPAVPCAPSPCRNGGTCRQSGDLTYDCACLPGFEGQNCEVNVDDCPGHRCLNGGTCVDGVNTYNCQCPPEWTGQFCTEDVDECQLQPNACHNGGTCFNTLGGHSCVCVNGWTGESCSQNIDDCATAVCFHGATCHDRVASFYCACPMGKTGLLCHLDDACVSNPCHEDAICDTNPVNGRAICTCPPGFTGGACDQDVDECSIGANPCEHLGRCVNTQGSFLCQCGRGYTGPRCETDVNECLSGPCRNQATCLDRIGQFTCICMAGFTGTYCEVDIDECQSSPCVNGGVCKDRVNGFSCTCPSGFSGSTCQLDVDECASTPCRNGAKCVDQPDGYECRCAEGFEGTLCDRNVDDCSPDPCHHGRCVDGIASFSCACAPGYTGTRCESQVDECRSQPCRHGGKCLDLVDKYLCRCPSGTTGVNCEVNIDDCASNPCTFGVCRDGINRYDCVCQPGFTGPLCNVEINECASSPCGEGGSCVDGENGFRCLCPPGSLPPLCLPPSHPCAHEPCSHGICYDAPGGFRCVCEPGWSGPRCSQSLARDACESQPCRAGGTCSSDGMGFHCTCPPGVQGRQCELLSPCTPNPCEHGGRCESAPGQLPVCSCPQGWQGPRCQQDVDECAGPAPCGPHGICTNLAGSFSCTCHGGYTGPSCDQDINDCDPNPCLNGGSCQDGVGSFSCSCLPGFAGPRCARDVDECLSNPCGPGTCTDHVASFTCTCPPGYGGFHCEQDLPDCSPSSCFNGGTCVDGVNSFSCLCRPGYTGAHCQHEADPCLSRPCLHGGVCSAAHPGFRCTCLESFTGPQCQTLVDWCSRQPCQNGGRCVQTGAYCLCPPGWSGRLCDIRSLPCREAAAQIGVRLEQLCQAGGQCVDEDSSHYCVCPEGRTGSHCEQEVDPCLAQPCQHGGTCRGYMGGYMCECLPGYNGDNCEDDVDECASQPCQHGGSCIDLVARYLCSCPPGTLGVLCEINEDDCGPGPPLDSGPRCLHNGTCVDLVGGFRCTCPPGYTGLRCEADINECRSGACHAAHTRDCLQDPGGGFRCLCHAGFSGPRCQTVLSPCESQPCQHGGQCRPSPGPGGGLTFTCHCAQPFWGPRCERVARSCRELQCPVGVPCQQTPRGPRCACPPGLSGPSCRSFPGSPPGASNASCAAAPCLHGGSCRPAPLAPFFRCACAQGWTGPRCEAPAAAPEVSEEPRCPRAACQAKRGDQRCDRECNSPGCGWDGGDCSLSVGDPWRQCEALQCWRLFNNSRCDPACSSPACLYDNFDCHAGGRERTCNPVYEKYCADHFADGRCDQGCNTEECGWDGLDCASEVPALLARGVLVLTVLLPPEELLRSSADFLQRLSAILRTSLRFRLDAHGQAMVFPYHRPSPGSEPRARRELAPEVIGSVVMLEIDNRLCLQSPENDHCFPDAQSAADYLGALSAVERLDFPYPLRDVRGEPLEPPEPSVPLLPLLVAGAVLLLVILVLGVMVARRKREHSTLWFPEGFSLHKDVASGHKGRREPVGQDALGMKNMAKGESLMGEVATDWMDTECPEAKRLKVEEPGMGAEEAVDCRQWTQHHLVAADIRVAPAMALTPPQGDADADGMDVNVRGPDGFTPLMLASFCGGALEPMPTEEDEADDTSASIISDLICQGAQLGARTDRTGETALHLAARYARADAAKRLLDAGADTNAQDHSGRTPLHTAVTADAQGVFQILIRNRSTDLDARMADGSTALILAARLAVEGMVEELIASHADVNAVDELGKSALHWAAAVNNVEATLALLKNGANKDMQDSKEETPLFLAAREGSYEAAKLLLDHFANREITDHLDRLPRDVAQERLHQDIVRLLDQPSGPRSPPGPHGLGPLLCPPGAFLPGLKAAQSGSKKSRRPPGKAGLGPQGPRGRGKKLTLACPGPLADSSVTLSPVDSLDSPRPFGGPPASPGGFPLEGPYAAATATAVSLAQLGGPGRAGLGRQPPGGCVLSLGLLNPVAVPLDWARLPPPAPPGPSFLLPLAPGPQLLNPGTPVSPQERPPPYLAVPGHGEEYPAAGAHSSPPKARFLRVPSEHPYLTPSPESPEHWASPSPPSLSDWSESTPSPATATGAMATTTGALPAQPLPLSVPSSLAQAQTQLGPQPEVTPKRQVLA
# [10] = small-molecule microarray binders of probe aEGFR, primary screen, biochemical, biotinylated probe, 635/667 nm fluorescence (AID 1097); conditions: higher = more signal;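 further: probe is a biotinylated anti-EGFR antibody binding compounds printed on slides; score combines fluorescence near 667 nm and signal to noise of each spot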
# [11] = tested on: Plasmodium falciparum Sir2 (PF13_0152, Sir2A); experiment: pfSir2 binders on small-molecule microarrays, primary screen, biochemical, small-molecule microarray, 635 nm fluorescence (AID 1098); conditions: small-molecule microarray binding, fluorescence 635 nm; higher = more signal;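 further: score merges spot fluorescence intensity with its signal-to-noise ratio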
# [12] = small-molecule microarray binders of probe aDKK1, primary screen, biochemical, biotinylated probe, 635/667 nm fluorescence (AID 1099); conditions: higher = more signal;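 further: score merges 667nm spot fluorescence with signal to noise across triplicate slides; reference of the scale not given here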
# [13] = small-molecule microarray binders of probe aCHRDL2, primary screen, biochemical, biotinylated probe, 635/667 nm fluorescence (AID 1100); conditions: higher = more signal
# [14] = splicing luciferase reporter signal modulators, primary screen, spliceosome inhibition project, cell-based, HEK293, splice +/- reporter (AID 1101); conditions: luminescence, 24 h, higher = more signal, called active from +8 up or from −8 down;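 further: HEK293 cells carrying a splicing-competent luciferase reporter gene; test concentration not given here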
# [15] = target: Fibroblast growth factor 10 (Homo sapiens) (UniProt O15520); experiment: FGF10 binders on small-molecule microarrays, primary screen, biochemical, small-molecule microarray, 635 nm fluorescence (AID 1102); conditions: FGF10 binding, fluorescence 635 nm, higher = more signal
# Sequence of Fibroblast growth factor 10 (Homo sapiens) (O15520 whole entry, looked up): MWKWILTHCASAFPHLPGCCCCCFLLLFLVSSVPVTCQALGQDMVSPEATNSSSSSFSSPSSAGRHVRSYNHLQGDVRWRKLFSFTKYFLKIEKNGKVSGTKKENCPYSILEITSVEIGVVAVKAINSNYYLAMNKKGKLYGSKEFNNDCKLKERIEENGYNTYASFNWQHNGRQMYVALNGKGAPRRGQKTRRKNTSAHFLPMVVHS
# [16] = tested on: glycogen synthase kinase-3 (GSK3A per assay name; protocol says GSK3B); experiment: GSK3 binders on small-molecule microarrays, primary screen, biochemical, small-molecule microarray, 635 nm fluorescence, GSK3A (AID 1103); conditions: small-molecule microarray binding, fluorescence 635 nm; higher = more signal; further: the record names both GSK3A and GSK3B
# [17] = target: Epidermal growth factor receptor (Homo sapiens) (UniProt P00533); experiment: EGFR binders on small-molecule microarrays, primary screen, biochemical, small-molecule microarray, 635 nm fluorescence (AID 1104); conditions: EGFR binding, higher = more signal;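 further: score merges 667 nm emission intensity with spot signal to noise over triplicate slides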
# Sequence of Epidermal growth factor receptor (Homo sapiens) (P00533 whole entry, looked up): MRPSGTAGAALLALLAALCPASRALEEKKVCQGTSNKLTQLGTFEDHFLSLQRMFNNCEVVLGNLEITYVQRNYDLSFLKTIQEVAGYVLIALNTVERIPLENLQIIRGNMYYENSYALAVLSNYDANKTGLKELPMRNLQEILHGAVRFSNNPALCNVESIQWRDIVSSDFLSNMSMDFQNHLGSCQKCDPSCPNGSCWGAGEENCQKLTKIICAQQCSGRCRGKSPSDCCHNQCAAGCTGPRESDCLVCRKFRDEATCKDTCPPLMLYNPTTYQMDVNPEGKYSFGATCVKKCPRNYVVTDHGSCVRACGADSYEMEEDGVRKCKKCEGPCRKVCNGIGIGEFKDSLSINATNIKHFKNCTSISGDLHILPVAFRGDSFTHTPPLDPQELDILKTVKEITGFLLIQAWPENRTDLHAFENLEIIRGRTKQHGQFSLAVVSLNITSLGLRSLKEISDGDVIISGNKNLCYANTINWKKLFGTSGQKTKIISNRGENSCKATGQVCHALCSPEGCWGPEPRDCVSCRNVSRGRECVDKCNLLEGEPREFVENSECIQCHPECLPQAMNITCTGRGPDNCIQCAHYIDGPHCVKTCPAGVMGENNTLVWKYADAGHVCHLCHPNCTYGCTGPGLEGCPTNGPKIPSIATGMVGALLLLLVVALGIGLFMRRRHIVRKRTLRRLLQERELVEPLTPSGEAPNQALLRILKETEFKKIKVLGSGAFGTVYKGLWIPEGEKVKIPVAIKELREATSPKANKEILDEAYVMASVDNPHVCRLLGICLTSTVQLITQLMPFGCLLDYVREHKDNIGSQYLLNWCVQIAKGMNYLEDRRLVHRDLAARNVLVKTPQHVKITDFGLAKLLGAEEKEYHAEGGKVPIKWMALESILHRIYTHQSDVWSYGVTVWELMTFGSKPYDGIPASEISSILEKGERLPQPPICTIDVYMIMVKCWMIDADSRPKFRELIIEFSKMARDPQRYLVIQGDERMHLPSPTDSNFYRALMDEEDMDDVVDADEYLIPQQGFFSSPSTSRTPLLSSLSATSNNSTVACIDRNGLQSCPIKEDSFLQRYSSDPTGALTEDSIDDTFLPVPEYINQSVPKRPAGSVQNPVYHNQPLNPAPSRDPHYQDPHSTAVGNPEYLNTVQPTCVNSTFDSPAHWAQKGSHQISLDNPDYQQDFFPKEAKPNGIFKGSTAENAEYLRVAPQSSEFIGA
# [18] = target: Follistatin-related protein 3 (Homo sapiens) (UniProt O95633); experiment: FSTL3 binders on small-molecule microarrays, primary screen, biochemical, small-molecule microarray, 635 nm fluorescence (AID 1105); conditions: FSTL3 binding, higher = more signal;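 further: score merges emission near 667 nm and signal to noise per printed spot across three slides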
# Sequence of Follistatin-related protein 3 (Homo sapiens) (O95633 whole entry, looked up): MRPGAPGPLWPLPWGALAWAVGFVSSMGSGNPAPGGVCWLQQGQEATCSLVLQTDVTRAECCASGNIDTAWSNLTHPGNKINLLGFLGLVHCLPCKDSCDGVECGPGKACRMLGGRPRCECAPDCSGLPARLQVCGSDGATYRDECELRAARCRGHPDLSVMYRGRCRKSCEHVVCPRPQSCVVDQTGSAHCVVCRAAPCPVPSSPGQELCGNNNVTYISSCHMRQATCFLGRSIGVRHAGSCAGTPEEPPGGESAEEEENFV
# [19] = target: Dickkopf-related protein 1 (Homo sapiens) (UniProt O94907); experiment: DKK1 binders on small-molecule microarrays, primary screen, biochemical, small-molecule microarray, 635 nm fluorescence scan (AID 1106); conditions: DKK1 binding, higher = more signal;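 further: score merges emission near 667 nm with signal to noise over three replicate slides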
# Sequence of Dickkopf-related protein 1 (Homo sapiens) (O94907 whole entry, looked up): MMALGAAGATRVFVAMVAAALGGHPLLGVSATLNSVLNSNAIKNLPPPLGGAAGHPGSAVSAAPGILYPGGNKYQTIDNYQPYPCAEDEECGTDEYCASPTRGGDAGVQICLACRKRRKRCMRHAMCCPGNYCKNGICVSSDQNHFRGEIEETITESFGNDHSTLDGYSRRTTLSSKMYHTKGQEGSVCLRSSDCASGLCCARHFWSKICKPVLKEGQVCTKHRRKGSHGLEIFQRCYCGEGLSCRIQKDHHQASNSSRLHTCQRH
# [20] = tested on: Inhibin beta A chain (activin A); experiment: INHBA (activin A) binders on microarrays, primary screen, biochemical, small-molecule microarray, 635 nm fluorescence scan (AID 1107); conditions: small-molecule microarray binding, higher = more signal;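 further: mouse activin A protein probed at 4.33 µg/mL on printed slides; score merges bound-protein fluorescence near 667 nm with spot signal-to-noise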
Compound,composite z-score [1],z-score [2],z-score [3],z-score [4],composite z-score [5],z-score [6],composite z-score [7],composite z-score [8],composite z-score [9],composite z-score [10],composite z-score [11],composite z-score [12],composite z-score [13],z-score [14],composite z-score [15],composite z-score [16],composite z-score [17],composite z-score [18],composite z-score [19],composite z-score [20]
COC(=O)[C@@]1(Cc2ccc(OC)cc2)[C@@H]2C(=CC(=O)[C@H]2CC(=O)C(=O)N(C)C)CN1C(=O)c1ccccc1,0.464,0.244 (inactive),0.693 (inactive),2.88 (inactive),3.54,-1.08 (inactive),0.413,-0.343,1.03,0.0364,0.86,1.22,1.09,-2.59 (inactive),0.945,1.07,-0.208,1.03,-0.568,0.928
COCCOC(=O)N1C(=O)[C@@]2(c3cc(C#CCCO)ccc31)[C@H](C(=O)Nc1nc3ccccc3s1)[C@H]1C(=O)O[C@H](c3ccccc3)[C@H](c3ccccc3)N1[C@@H]2c1ccccc1OCCO,1.54,2.53 (inactive),1.7 (inactive),3.64 (inactive),2.81,-0.0236 (inactive),-0.116,0.6,1.09,-0.0828,1.42,0.331,0.411,0.0499 (inactive),1.12,1.08,0.561,1.11,0.452,0.923
COCCOC(=O)N1C(=O)[C@@]2(c3cc(C#CC4(O)CCCCCC4)ccc31)[C@H](c1ccc(O)cc1)N1[C@H](c3ccccc3)[C@H](c3ccccc3)OC(=O)[C@H]1[C@@H]2C(=O)NC[C@H](O)c1ccccc1,1.55,0.0316 (inactive),-0.312 (inactive),0.939 (inactive),1.18,-0.639 (inactive),0.332,1.78,1.06,0.22,0.355,0.655,0.692,0.355 (inactive),1.12,1.29,0.783,0.936,1.08,-0.237
[N-]=[N+]=NCc1ccccc1C[C@@]1(C(=O)NCc2ccccc2)N=C(c2ccc(OCCCO)cc2)O[C@@H]1c1ccccc1N=[N+]=[N-],1.18,-1.38 (inactive),1.57 (inactive),6.91 (inactive),2.88,0.213 (inactive),0.198,-0.247,0.412,-0.0831,-0.108,0.559,1.13,-0.758 (inactive),0.894,1.21,-0.475,-0.206,-0.666,0.376
CC(C)OC(=O)C=C1C[C@@H](c2ccc(C(F)(F)F)cc2)O[C@@H](c2ccc(C(F)(F)F)cc2)O1,1.16,-1.84 (inactive),-7.12 (inactive),-1.52 (inactive),2.66,0.374 (inactive),-0.241,0.105,0.324,-0.195,1.12,0.164,0.492,-1.55 (inactive),0.158,0.485,-0.765,0.0144,-0.899,-0.522
COCCOC(=O)N1C(=O)[C@@]2(c3cc(C#Cc4ccc(OC)cc4)ccc31)[C@H](C(=O)Nc1nc3ccccc3s1)[C@H]1C(=O)O[C@H](c3ccccc3)[C@H](c3ccccc3)N1[C@@H]2c1ccc(O)cc1,1.55,0.903 (inactive),0.842 (inactive),1.16 (inactive),2.74,1.57 (inactive),-0.0071,1.55,1.08,0.213,1.48,0.166,-0.0767,-0.591 (inactive),1.39,1.29,0.571,1.24,0.875,0.318
COc1ccc([Si](C)(C)[C@H]2[C@H](CCO)O[C@@]3(C(=O)N(Cc4cccc(N5C(=O)COc6ccccc65)c4)c4ccccc43)[C@@H]2C)cc1,0.911,1.5 (inactive),-0.845 (inactive),16.8 (active),0.795,1.98 (inactive),-0.0021,0.164,0.14,-0.148,0.957,0.0114,0.122,-2.17 (inactive),-0.222,-0.585,-0.686,0.0253,0.125,-0.348
CCOC(=O)C1CCCCN1 (stereo not given),1.08,-0.0725 (inactive),0.438 (inactive),0.363 (inactive),1.16,-0.0508 (inactive),0.697,0.458,0.738,0.641,0.19,1.06,-0.193,-0.283 (inactive),0.946,0.682,0.403,0.653,0.516,-0.104
[N-]=[N+]=NCc1ccccc1C[C@]1(C(N)=O)N=C(c2ccc(OCCCO)cc2)O[C@H]1c1ccccc1,1.31,0.458 (inactive),-1.74 (inactive),2.34 (inactive),3.32,1.22 (inactive),0.158,-0.593,0.859,-0.02,1,0.774,0.827,-0.0612 (inactive),0.703,0.854,-1.17,-0.188,-1.14,-0.0778
CC(CO)N1C(=O)[C@@H]2[C@H]3C(=O)OCC=C[C@H]3OC23C=CCN(C(C)(C)C)C(=O)[C@@H]13 (stereo not given in full),-0.507,-0.0994 (inactive),-0.0932 (inactive),-0.422 (inactive),-1.25,-0.607 (inactive),-0.103,-0.429,-0.0056,-0.0656,0.115,-0.323,0.129,0.74 (inactive),-0.0566,-0.764,-1.14,-0.205,-0.496,-0.197
CN(C)C(=O)[C@@]1(Cc2ccccc2CN=[N+]=[N-])N=C(c2ccc(OCCCO)cc2)O[C@H]1c1ccccc1CN=[N+]=[N-],0.88,0.733 (inactive),1.19 (inactive),15.6 (active),2.6,0.0474 (inactive),0.514,-0.586,0.456,0.424,1.03,0.832,0.915,1.2 (inactive),0.871,-0.581,-0.167,-0.0464,-0.687,0.846
